Reference: PubChem BioAssay (Tox21)
Inconclusive results are not listed. The source made the active and inactive calls. Calls follow the shape of the full dose curve.

Biological target: Progesterone receptor (Homo sapiens) (UniProt P06401)
Assay: qHTS assay to identify small molecule agonists of the progesterone receptor (PR) signaling pathway (AID 1346784); also: nearly all actives have a fitted effect of over 30% in size
Conditions: PR-UAS-bla HEK293T, beta-lactamase FRET ratio, 16 h; series mostly up to 92.4 µM
Excerpt: U.S. Tox21 Program National Center for Advancing Translational Sciences [NCATS] NIH Chemical Genomics Center [NCGC] U.S. Environmental Protection Agency [EPA] National Institutes of Environmental Health Sciences [NIEHS] National Toxicology Program [NTP] U.S. Food and Drug Administration [FDA] […] Endocrine disrupting chemicals (EDCs) and their interactions with steroid hormone receptors like PR causes disruption of normal endocrine function. To identify the compounds that activate PR signaling, a PR-UAS-bla GripTite cell line i.e. PR-UAS-bla HEK 293T (Invitrogen, Carlsbad, CA, USA) containing a beta-lactamase reporter gene under the control of an Upstream Activator Sequence (UAS) was used to screen Tox21 10K compound library.
Tox21 Assay Protocol Summary: PR-UAS-bla HEK 293T cells were dispensed at 3,000 cells/5 uL of assay medium containing 2% charcoal stripped FBS per well into black wall/clear-bottom 1536-well plates using a Multidrop Combi (ThermoFisher Scientific, Waltham, MA) dispenser. After the assay plates were incubated at a 37C and 5% CO2 for 6hr, 23 nL of compounds dissolved in DMSO, positive controls or DMSO only was transferred to the assay plate by a Pintool station (Kalypsys, San Diego, CA). The plates were incubated at 37C and 5% CO2 for 16hr. Then 1 uL of LiveBLAzer B/G FRET substrate was added using a BioRAPTR FRD (Flying Reagent Dispenser, Aurora Discovery, San Diego, CA). After the plates were incubated at room temperature for 2 hours, fluorescence intensity was measured by an Envision plate reader (PerkinElmer, Shelton, CT).
% is scaled to controls: 0 for no effect and ±100 for the full control effect.

Chain of Progesterone receptor (Homo sapiens) (P06401 whole entry, looked up): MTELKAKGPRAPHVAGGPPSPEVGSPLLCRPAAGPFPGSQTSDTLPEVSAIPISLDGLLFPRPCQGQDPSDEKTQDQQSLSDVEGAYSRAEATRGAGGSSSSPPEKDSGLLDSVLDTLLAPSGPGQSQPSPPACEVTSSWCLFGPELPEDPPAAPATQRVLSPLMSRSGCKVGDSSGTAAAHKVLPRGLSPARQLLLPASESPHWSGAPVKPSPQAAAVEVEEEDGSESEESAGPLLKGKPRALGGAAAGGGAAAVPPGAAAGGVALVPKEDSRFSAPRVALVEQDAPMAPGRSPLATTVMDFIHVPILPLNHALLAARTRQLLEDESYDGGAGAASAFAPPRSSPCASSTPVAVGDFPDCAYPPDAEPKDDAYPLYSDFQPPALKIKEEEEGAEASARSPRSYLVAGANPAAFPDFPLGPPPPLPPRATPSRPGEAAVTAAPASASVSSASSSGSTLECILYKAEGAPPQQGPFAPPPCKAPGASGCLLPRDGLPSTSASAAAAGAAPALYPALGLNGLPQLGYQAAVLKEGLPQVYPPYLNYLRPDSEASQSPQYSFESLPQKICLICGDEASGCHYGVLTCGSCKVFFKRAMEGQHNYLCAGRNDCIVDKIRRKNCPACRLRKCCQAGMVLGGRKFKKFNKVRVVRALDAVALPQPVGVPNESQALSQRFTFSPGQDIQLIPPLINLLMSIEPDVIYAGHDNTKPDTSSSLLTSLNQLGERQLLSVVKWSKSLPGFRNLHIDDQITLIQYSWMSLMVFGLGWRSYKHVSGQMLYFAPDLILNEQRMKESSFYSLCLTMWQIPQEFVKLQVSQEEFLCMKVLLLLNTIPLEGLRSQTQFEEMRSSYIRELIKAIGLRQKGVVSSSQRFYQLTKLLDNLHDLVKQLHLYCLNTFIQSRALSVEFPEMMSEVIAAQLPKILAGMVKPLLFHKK

Compound	outcome	activation
CC(C)(C)c1n[nH]c(=O)n(N)c1=O	inactive	–
Cn1cnc2ncnc(N)c21	inactive	–
CCc1cccc(C)c1	inactive	–
C=C(C)C(=O)OCCC[Si](Cl)(Cl)Cl	inactive	–
CCC(C)c1ccccc1 (stereo not given)	inactive	–
c1cc2c3c(c1)ccc1cccc(c13)C2	inactive	–
CCCCOC(=O)C(C)CC (stereo not given)	inactive	–
Clc1nc2ccccc2s1	inactive	–
O=S(=O)(O)CCCN1CCOCC1	inactive	–
CCCC(=O)OCC(COC(=O)CCC)OC(=O)CCC	inactive	–
ClC/C=C\CCl	inactive	–
O=C1OC(OC(=O)c2cccnc2Nc2cccc(C(F)(F)F)c2)c2ccccc21 (stereo not given)	inactive	–
COc1ccc(C#N)cc1	inactive	–
Clc1cccnc1	inactive	–
CCOC(=O)COc1ccc(C)cc1	inactive	–
CCCN(CCc1cccs1)[C@H]1CCc2c(O)cccc2C1	inactive	–
Oc1ccc(-c2ccccc2)c(Cl)c1	inactive	–
O=C[C@H](O)[C@H](O)[C@H](O)CO	inactive	–
CCO[Si](C)(C)OCC	inactive	–
CC(C)=C1CC[C@@H](C)CC1=O	inactive	–

Compound	outcome	activation
CNCC[C@H](Oc1cccc2ccccc12)c1cccs1	inactive	–
[O]=[Zr]	inactive	–
O=CC1CC1	inactive	–
CCC(=O)CC(C)CC (stereo not given)	–	-0.264% [at 0.349 µM] (inactive)
Cc1ccc(-n2[nH]c(C)c(N=Nc3cccc(-c4cccc(C(=O)O)c4)c3O)c2=O)cc1C	inactive	–
CC(=O)c1ccccc1N	inactive	–
CCCCCCCCCC(=O)N(C)C	inactive	–
CCCCCCCCCCc1ccccc1	inactive	–
OCCCCl	inactive	–
COc1ccccc1C=O	inactive	–
CN1[C@@H]2CC[C@H]1CC(OC(=O)C(CO)c1ccccc1)C2 (stereo not given in full)	inactive	–
CO[Si](CCCNCCNCCN)(OC)OC	inactive	–
CC(C)=CC1CC(C)CCO1 (stereo not given)	inactive	–
S=C(SSSSSSC(=S)N1CCCCC1)N1CCCCC1	–	0.512% [at 19 µM] (inactive)
CCN(CC)c1cccc(C)c1	inactive	–
CN(Cc1cc(Br)cc(Br)c1N)C1CCCCC1	inactive	–
C=CC(C)C#N (stereo not given)	inactive	–
OCCN1CN(CCO)CN(CCO)C1	inactive	–
C[C@]12CC[C@H]3C(=CCc4cc(O)ccc43)[C@@H]1CCC2=O	inactive	–
CN1CN(C)CN(C)C1	inactive	–
